Compounds with a hit are over-represented: about 0.31% of the library has one in this group of screens.
TRPV1 PAM = potentiators of human vanilloid receptor 1 (TRPV1). TRPV1-expressing cells, Fluo-8 calcium influx, capsaicin EC20 potentiation. potentiation, % at 8.33 µM. hit rate 0.02% among 320,000. AID 540277; in the data active = potentiation above about 80%; inconclusive = between about 30% and that limit
Target sequence (Q8NER1 whole entry, looked up): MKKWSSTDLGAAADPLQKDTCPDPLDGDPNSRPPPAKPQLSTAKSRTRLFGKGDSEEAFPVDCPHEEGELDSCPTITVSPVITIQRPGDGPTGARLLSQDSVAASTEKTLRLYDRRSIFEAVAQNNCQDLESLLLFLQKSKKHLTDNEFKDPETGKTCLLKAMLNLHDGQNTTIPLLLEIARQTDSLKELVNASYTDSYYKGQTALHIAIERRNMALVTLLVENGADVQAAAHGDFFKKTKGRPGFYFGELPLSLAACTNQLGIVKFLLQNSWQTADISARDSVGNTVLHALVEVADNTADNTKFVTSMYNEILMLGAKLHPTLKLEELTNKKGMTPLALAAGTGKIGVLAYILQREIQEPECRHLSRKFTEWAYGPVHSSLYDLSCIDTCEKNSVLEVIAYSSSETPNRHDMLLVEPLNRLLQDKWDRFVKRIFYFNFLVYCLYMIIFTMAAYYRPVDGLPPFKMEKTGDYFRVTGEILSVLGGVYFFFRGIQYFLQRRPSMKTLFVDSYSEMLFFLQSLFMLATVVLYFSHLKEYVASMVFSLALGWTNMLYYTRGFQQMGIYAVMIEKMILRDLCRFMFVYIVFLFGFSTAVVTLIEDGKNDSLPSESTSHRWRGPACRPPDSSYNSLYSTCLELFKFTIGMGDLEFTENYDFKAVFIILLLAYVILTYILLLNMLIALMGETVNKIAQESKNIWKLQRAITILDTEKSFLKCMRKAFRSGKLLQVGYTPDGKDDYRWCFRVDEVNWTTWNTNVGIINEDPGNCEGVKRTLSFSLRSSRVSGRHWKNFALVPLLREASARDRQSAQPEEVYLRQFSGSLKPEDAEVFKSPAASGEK
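Fluo-8 calcium influx in TRPV1-expressing cells, kinetic read (ex 480/em 520 nm). Compound added and read 3 min for agonist activity, followed by capsaicin at EC20 final and 2 min further read for enhancement.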
TRPML1 ag = agonists of human TRPML1 channel; hit rate 0.12% among 410,000; TRPML1-expressing cells, Ca2+ dye fluorescence, FDSS; Q9GZU1; activation, % (no concentration beside the values); AID 624414; in the data active = activation above about 50%; inconclusive = mostly about 30% to 49%
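TRPML1-DL cells, Tet-induced overnight (~16 h, 37 degrees C), loaded 45-90 min at room temperature with Ca8 no-wash calcium dye plus quencher. FDSS fluorescence: 10 s baseline, compound pin-transfer, 110 s agonist read, then EC80 54-4 (4uM final) and 110 s antagonist read.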
TRPV1 ag = activates the human vanilloid receptor TRPV1; Q8NER1; TRPV1-expressing cells, Fluo-8 calcium influx, agonist mode; activation, % at 8.33 µM; hit rate 0.19% among 320,000; in the data active = activation above about 80%; inconclusive = between about 30% and that limit
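TRPV1-expressing cells were cultured overnight at 35.5C and loaded with Fluo-8 calcium dye for 40 to 90 min at room temperature. After a 10 s baseline, compound was added and calcium influx was read kinetically for 3 min (ex 480/em 520 nm).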
TRPML1 inh = human mucolipin-1 channel inhibition; hit rate 0.02% among 390,000; TRPML1-inducible cells, Ca2+ dye fluorescence, FDSS; hits give low values; inhibition of EC80 agonist-evoked calcium signal; Q9GZU1; AID 624415; activity change, negative = inhibition, % (concentration not given with the values); in the data active = activity change below about -50%; inconclusive = between about -30% and that limit;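 also: stimulus is agonist 54-4 at its EC80 concentration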
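Calcium fluorescence in TRPML1-DL cells induced overnight with Tet: a 110 s read after compound pin addition, then a 110 s antagonist read after challenge with 54-4 at 4 uM final (EC80).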
A number is an active result; 0 = inactive; ? = inconclusive; - = no result shown.

SMILES	TRPV1 PAM	TRPML1 ag	TRPV1 ag	TRPML1 inh
CCOc1ccccc1-c1c2cc(O)c(=O)cc-2oc2cc(O)c(O)cc12	0	110.0	?	0
O=C(CCSCc1ccc(Cl)cc1)NCc1cccnc1	0	0	80.5	0
CCCCCCCCCC[n+]1ccc(/C=C/c2c[nH]c3ccccc23)cc1	-	68	-	-
COc1cc(CNc2ccc3[nH]c(=O)[nH]c3c2)ccc1OCc1ccccc1F	0	0	?	0
COc1ccc(S(=O)(=O)N2CC3CCCN3c3ccc(C(F)(F)F)cc32)cc1 (configuration not stated)	?	80	0	0
COc1cc(CNc2ccc3[nH]c(=O)[nH]c3c2)ccc1OCc1c(F)cccc1Cl	0	0	90.2	0
CC(=NNC(=O)c1ccncc1)c1ccccc1O	-	0	-	0
CC(C)(C)n1ncc2c(=O)n(Cc3ccc(SC(=O)O)cc3Cl)cnc21	-	0	-	0
CC(C)(C)c1ccc(C(=O)C[n+]2ccc(Cl)c3ccc(Cl)cc32)cc1	-	0	-	-
CC(=O)Nc1ccc(/C=C/C(=O)c2ccc(-n3nncc3-c3ccccc3)cc2)cc1	-	0	-	-
COC(=O)CCCC1=CC2=CC(=O)C(C)(OC(=O)c3cccs3)C(=O)C2=CN1CCc1ccccn1 (configuration not stated)	?	0	0	0
O=C(Nc1ccc2c3c(cccc13)CC2)c1ccc(Br)o1	0	0	85	0
C[C@@H]1[C@H](c2ccccc2)OCCS(=O)(=O)N1Cc1ccccc1F	-	0	-	-
CC1=C(C(=O)N2CCCCC2)C(c2ccc(Cl)cc2)n2c(nc3ccccc32)N1 (configuration not stated)	-	0	-	0
COc1cc(NC(=O)CC2C(=O)N(c3ccc(Cl)cc3)C(=O)N2Cc2cccs2)cc(OC)c1 (configuration not stated)	-	0	-	0
COc1ccc(OC)c(-c2c3cc(O)c(=O)cc-3oc3cc(O)c(O)cc23)c1	0	147.4	0	0
COC(=O)c1scc(-c2ccc(C)cc2)c1S(=O)(=O)N1CCN(c2cccc(OC)c2)CC1	-	0	-	0
CCOC(=O)[C@H]1[C@H]2COc3ccccc3[C@@H]2N2C(=O)c3ccccc3NC(=O)[C@@]12C	0	0	?	0
CC(C)(C)n1ncc2c(=O)n(Cc3cc(F)c(F)cc3Cl)cnc21	-	0	-	0
CC(=O)N1CCCc2cc(S(=O)(=O)NCc3ccc(OC(C)C)cc3)ccc21	-	0	-	0
CN(C)S(=O)(=O)c1ccc(S(=O)(=O)N(Cc2ccco2)Cc2ccccc2Cl)cc1	0	64	0	0
Cc1cc(C)c(-c2noc(C(=O)OC(C)(C)C)c2C(=O)OC(C)(C)C)c(C)c1	0	53	0	0
CCOC(=O)[C@H]1[C@H]2COc3ccccc3[C@@H]2N2C(=O)c3ccc(C)cc3NC(=O)[C@@]12C	0	0	93	0
O=C1N=C(N2CCCCC2)S/C1=C\c1ccc(Br)cc1	0	0	86.6	0
Cc1cc(O)ccc1C1(c2ccc(O)cc2C)OC(=O)c2ccccc21	0	0	0	0
SMILES	TRPV1 PAM	TRPML1 ag	TRPV1 ag	TRPML1 inh
Cc1ccc(NC2CCCN(C(=O)c3cccc4nccnc34)C2)cc1C (configuration not stated)	0	0	0	0
COc1cccc(/C=N/n2c(SC)nnc2-c2ccccc2)c1O	0	0	89	0
O=C(Cc1ccccc1)NCCSC1CCCCC1	0	0	94	0
CC(=O)c1ccc(NS(=O)(=O)c2ccc3[nH]c(=O)[nH]c3c2)cc1	-	0	-	0
COc1ccc(OC)c(C(c2nnnn2CCc2ccccc2)N2CCN(c3ccccc3)CC2)c1 (configuration not stated)	0	51	0	0
CCOC(=O)[C@H]1[C@H]2COc3cc(OC)ccc3[C@@H]2N2C(=O)c3ccc(C)cc3NC(=O)[C@@]12C	0	0	82	0
O=C(Cc1ccccc1)NCCCNC(=O)Cc1ccccc1	-	0	-	0
CCCCOc1ccc(C(=O)NCCc2sc3nc(-c4ccc(OC)cc4)nn3c2C)cc1	-	0	-	0
N#CC(C#N)=C1C=C2C=C(N3CCCCC3)CCC2CC1 (configuration not stated)	0	108.8	101.8	0
C/C(=N\Nc1ccc2nncn2n1)c1ccc(Br)s1	0	0	96	0
CCCCCCCCCCCCCCCC[n+]1ccc(/C=C/c2c(C)[nH]c3ccccc23)cc1	-	0	-	-
CC(C)(C)NC(=O)c1cccc(NC(=O)c2ccc3c(c2)C(=O)N(C(C)(C)C)C3=O)c1	0	0	0	0
CCOC(=O)[C@H]1[C@H]2COc3ccc(Br)cc3[C@@H]2N2C(=O)c3cc(F)c(F)cc3NC(=O)[C@@]12C	?	0	84	0
CCOC(=O)N1CCN(C(=O)c2c(C)nn(-c3cccc(C)c3)c2-n2cccc2)CC1	-	0	-	0
CCOC(=O)[C@H]1[C@H]2COc3ccc(Br)cc3[C@@H]2N2C(=O)c3ccc(F)cc3NC(=O)[C@@]12C	0	0	?	0
Cc1cc(N2CCC(C)CC2)c(F)cc1[N+](=O)[O-]	0	0	0	0
CCCCCCC[n+]1ccc(/C=C/c2c(C)[nH]c3ccccc23)cc1	-	57	-	-
CCCCC1=CC2=CC(=O)C(C)(OC(=O)CC)C(=O)C2=CN1CCc1ccccn1 (configuration not stated)	0	0	0	-54
C/C(=N\Nc1ccc2nncn2n1)c1ccco1	0	0	0	0
COc1cc(OC)c(-c2noc(C(=O)OC(C)(C)C)c2C(=O)OC(C)(C)C)c(OC)c1	0	0	?	0
C1=Cc2ccccc2/C1=C\c1cccc(/C=C2\C=Cc3ccccc32)c1	-	0	-	-
Cc1cc(C)n2nc(C(=O)N3CCCC(Nc4ccc(C(C)C)cc4)C3)cc2n1 (configuration not stated)	0	0	86.0	0
CCN(CC)C1=CC2=CC(=C(C#N)C#N)CCC2CC1 (configuration not stated)	0	105.4	0	?
Clc1cccc[n+]1CCCCCC[n+]1ccccc1Cl	-	0	-	-
Cc1cccc(C)c1N1CCN(C(=O)N2CCOCC2)CC1	0	0	80.5	0
SMILES	TRPV1 PAM	TRPML1 ag	TRPV1 ag	TRPML1 inh
Cc1cc(N2CCCC2)c(F)cc1/C=C\[N+](=O)[O-]	0	52	0	0
CCOC(=O)c1nc2sc3c(c2c(=O)n1C(C)C(=O)OCC)CCCC3 (configuration not stated)	0	0	80	0
CC1CCN(CCOc2ccc(C(=O)c3ccccc3)cc2)CC1	81	0	0	0
O=C1OC2(c3ccccc31)c1cc(I)c(O)c(I)c1Oc1c2cc(I)c(O)c1I	0	-	88	-
CCN(CC)CCN(C)c1ccc(/C=C/c2ccnc3ccccc23)cc1	-	0	-	-
CC(C)Sc1ccc(C(=O)Nc2ccc(F)cc2F)cn1	0	0	85	0
CCOC(=O)c1sc(NC(=O)Cn2nnc3sc4c(c3c2=O)CCCC4)nc1C	0	0	0	0
COc1ccc(N=Cc2c(O)c3ccccc3oc2=O)cc1	0	0	?	0
CC(=NNC(=O)c1ccncc1)c1ccc2ccccc2c1O	-	79	-	0
COc1ccc(-c2ccc(NS(=O)(=O)c3ccc(OC)c(OC)c3)cc2)nn1	-	0	-	0
CCOC(=O)[C@H]1[C@H]2COc3ccc(Br)cc3[C@@H]2N2C(=O)c3ccc(C)cc3NC(=O)[C@@]12C	0	0	80	0
